# Several values for one entry are separate records, joined by “and”; a condition that tells them apart may be missing. Identical values can stand only once. Some compounds were tested as several samples or in several runs, with calls that do not always agree. Activity calls are given as the source filed them. Rule for the calls: active = hit-call score of the fitted dose curve at least 0.9, where 1 is the maximum; inactive = score below 0.9.
# Legend:
# [1] = target: Transcription factor E2F1 (Homo sapiens) (UniProt Q01094); test: ATG_E2F_CIS: Attagene CIS-FACTORIAL HepG2 Assay for human E2F Transcription Factor 1 (AID 2282935); conditions: HepG2 Attagene cis-reporter, E2F reporter RNA transcripts; actives raise or lower the signal
# Chain of Transcription factor E2F1 (Homo sapiens) (Q01094 whole entry, looked up): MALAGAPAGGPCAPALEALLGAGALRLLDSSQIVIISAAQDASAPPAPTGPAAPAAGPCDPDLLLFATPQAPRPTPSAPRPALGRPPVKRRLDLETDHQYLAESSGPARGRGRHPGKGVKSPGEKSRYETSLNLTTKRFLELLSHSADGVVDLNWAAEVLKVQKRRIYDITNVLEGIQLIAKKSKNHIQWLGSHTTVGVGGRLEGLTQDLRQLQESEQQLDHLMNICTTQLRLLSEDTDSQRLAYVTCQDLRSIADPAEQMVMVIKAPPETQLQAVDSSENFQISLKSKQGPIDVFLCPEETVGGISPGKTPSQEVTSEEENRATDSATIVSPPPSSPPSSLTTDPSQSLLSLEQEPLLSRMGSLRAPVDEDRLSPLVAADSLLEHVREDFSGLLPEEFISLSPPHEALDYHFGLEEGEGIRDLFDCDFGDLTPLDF
# Outline: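 HepG2 cells transiently transfected with multiplexed cis-element reporter units, dosed for 24 h. Reporter mRNA measured by RT-PCR, 6-FAM primer-extension labeling, HpaI digestion and capillary electrophoresis; bidirectional fit versus DMSO baseline.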
# [2] = ATG_E_Box_CIS: Attagene CIS-FACTORIAL HepG2 Assay for human Enhancer Box (E-box) (AID 2282936); conditions: HepG2 E-box cis-reporter transcription, actives raise or lower the signal
# Outline: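 HepG2 cells transiently transfected with multiplexed cis-element reporter units sensing endogenous transcription factor activity; 24 h compound exposure. Reporter mRNA measured by RT-PCR, 6-FAM primer extension, HpaI digestion and capillary electrophoresis; bidirectional fit versus DMSO.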
# [3] = ATG_M_61_CIS: Attagene CIS-FACTORIAL HepG2 Assay for M61 Transcription Factor (Internal Marker) (AID 2282937); conditions: HepG2 Attagene CIS-FACTORIAL M61 internal marker reporter; actives raise or lower the signal
# Outline: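 Background-control endpoint: HepG2 cells with cis-regulated reporter constructs, 24 h exposure, reporter mRNA detected via fluorescent primer extension and capillary electrophoresis; values from bidirectional fitting with DMSO baseline.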
# [4] = ATG_M_19_CIS: Attagene CIS-FACTORIAL HepG2 Assay for M19 Transcription Factor (Internal Marker) (AID 2282939); conditions: HepG2 Attagene CIS-FACTORIAL M19 internal marker reporter; actives raise or lower the signal
# Outline: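 Readout: fluorescent reporter-transcript fragments by capillary electrophoresis after RT-PCR. Human HepG2 liver cells carried transfected MRTU constructs reporting endogenous transcription-factor activity; exposure 24 h. Gain or loss of signal fitted relative to DMSO.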
# [5] = ATG_ERE_CIS: Attagene CIS-FACTORIAL HepG2 Assay for Estrogen Response Element (ERE) (AID 2282940); conditions: HepG2 ERE cis-reporter, Attagene RNA transcript; actives raise or lower the signal
# Outline: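 Readout: reporter mRNA induction by RT-PCR, FAM-labelled primer extension, HpaI digestion and capillary electrophoresis, 24 h after dosing transfected HepG2 cells. Endogenous transcription factors act on cis-element-regulated reporters. Gain or loss fitted against DMSO.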
# [6] = ATG_Ets_CIS: Attagene CIS-FACTORIAL HepG2 Assay for human Erythroblast Transformation Specific (ETS) (AID 2282941); conditions: HepG2 ETS cis-reporter transcription, actives raise or lower the signal
# Outline: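 Human HepG2 hepatoma cells were transiently transfected with promoter-driven reporter constructs and treated for 24 hours. Reporter transcripts were quantified by RT-PCR with fluorescent primer extension; bidirectional curve fitting used DMSO as reference.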
# [7] = target: Hepatocyte nuclear factor 3-beta (Homo sapiens) (UniProt Q9Y261); test: ATG_FoxA2_CIS: Attagene CIS-FACTORIAL HepG2 Assay for human Forkhead box A2 (FOXA2) (AID 2282942); conditions: HepG2 cis-reporter transcription factor activity, 24 h; actives raise or lower the signal
# Chain of Hepatocyte nuclear factor 3-beta (Homo sapiens) (Q9Y261 whole entry, looked up): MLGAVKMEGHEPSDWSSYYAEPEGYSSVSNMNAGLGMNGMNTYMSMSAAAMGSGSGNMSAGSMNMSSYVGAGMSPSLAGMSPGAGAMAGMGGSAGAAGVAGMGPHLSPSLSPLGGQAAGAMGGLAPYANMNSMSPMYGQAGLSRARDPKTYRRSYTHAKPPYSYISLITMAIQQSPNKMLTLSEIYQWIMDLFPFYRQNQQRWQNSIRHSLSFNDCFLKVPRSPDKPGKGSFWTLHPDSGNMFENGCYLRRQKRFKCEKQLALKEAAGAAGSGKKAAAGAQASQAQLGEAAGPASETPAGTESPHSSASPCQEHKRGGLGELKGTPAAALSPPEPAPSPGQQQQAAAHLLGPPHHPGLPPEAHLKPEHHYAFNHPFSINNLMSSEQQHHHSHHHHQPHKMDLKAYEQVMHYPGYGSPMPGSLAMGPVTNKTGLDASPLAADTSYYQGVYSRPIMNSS
# Outline: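 Measured: reporter mRNA induction or loss in HepG2 transiently carrying multiple cis-regulated reporter units, 24 h after dosing. Quantified by RT-PCR plus capillary electrophoresis, normalised to DMSO.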
# [8] = ATG_FoxO_CIS: Attagene CIS-FACTORIAL HepG2 Assay for human Forkhead box O (FoxO) (AID 2282943); conditions: HepG2 Attagene cis-reporter, FoxO element, mRNA; actives raise or lower the signal
# Outline: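 HepG2 cells transiently transfected with cis-promoter-driven multiple reporter transcription units; 24 h after chemical dosing, reporter mRNA quantified by RT-PCR, fluorescent primer extension, HpaI digestion and capillary electrophoresis. Bidirectional fitting versus DMSO baseline.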
# [9] = ATG_GLI_CIS: Attagene CIS-FACTORIAL HepG2 Assay for human Zinc Finger Protein GLI1 (AID 2282945); conditions: HepG2, Attagene cis-factorial reporter mRNA, GLI element; actives raise or lower the signal
# Outline: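 HepG2 cells transiently transfected with cis-promoter multiplexed reporter units report endogenous transcription factor activity. After 24 h chemical exposure, reporter mRNA was quantified by RT-PCR, 6-FAM labelling, HpaI digestion and capillary electrophoresis, with bidirectional fitting against DMSO.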
# [10] = ATG_ISRE_CIS: Attagene CIS-FACTORIAL HepG2 Assay for human Interferon Regulatory Factor 1 (IRF1) binding to an Interferon-Stimulated Response Element (ISRE) (AID 2282948); conditions: HepG2 ISRE cis-reporter (Attagene), mRNA transcription readout; actives raise or lower the signal
# Outline: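 Cell-based cis-reporter assay; HepG2; 24 h exposure; reporter mRNA by RT-PCR plus capillary electrophoresis fluorescence; activity in either direction scored relative to DMSO.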
# [11] = ATG_M_32_CIS: Attagene CIS-FACTORIAL HepG2 Assay for M32 Transcription Factor (Internal Marker) (AID 2282949); conditions: HepG2 Attagene cis-factorial M32 reporter, mRNA; actives raise or lower the signal;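 note: background control marker of the multiplexed CIS panel rather than a real target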
# Outline: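 Following 24 h chemical exposure of HepG2 cells transiently expressing cis-promoter reporter constructs, reporter transcript levels were determined by RT-PCR with fluorescent labelling and capillary electrophoresis, then fitted bidirectionally against DMSO.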
# [12] = ATG_M_06_CIS: Attagene CIS-FACTORIAL HepG2 Assay for M06 Transcription Factor (Internal Marker) (AID 2282950); conditions: HepG2 Attagene CIS-FACTORIAL M06 internal marker reporter; actives raise or lower the signal
# Outline: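 Terse: HepG2, transient MRTU transfection (FuGene 6), 24 h dosing; total RNA, oligo(dT) RT, PCR, FAM label, HpaI cut, capillary electrophoresis; bidirectional fit vs DMSO baseline; background-control endpoint.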
# [13] = target: Hypoxia-inducible factor 1-alpha (Homo sapiens) (UniProt Q16665); test: ATG_HIF1a_CIS: Attagene CIS-FACTORIAL HepG2 Assay for human Hypoxia Inducible Factor 1 (HIF1A) (AID 2282951); conditions: HepG2 Attagene cis-factorial HIF1a reporter transcription; actives raise or lower the signal
# Chain of Hypoxia-inducible factor 1-alpha (Homo sapiens) (Q16665 whole entry, looked up): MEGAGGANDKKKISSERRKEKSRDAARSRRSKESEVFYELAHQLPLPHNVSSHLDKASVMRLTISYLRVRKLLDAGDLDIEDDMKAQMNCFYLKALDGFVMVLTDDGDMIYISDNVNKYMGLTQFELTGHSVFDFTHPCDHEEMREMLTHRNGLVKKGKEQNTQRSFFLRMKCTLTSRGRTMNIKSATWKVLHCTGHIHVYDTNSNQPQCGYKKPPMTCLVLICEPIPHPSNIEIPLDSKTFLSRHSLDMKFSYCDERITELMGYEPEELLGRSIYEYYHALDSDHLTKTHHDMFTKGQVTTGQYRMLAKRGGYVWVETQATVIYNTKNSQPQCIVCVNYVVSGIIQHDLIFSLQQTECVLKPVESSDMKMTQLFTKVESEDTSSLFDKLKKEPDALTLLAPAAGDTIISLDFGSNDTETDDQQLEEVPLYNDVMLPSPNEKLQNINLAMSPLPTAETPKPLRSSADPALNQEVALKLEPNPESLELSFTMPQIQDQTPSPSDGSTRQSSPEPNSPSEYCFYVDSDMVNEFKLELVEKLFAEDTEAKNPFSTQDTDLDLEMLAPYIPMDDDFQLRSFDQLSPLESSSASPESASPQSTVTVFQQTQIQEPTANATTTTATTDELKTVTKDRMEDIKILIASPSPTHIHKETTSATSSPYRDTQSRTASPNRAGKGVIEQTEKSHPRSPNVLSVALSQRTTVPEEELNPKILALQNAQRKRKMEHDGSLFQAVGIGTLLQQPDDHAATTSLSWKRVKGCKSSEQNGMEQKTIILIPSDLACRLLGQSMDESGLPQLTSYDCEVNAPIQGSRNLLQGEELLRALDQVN
# Outline: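 Dosed 24 h, transfected HepG2 cells yielded total RNA whose reporter transcripts were RT-PCR-amplified and sized by capillary electrophoresis using fluorescent labelling; DMSO defined baseline, with gain and loss of signal both fitted.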
# [14] = target: Heat shock factor protein 1 (Homo sapiens) (UniProt Q00613); test: ATG_HSE_CIS: Attagene CIS-FACTORIAL HepG2 Assay for human Heat Shock Transcription Factor 1 (HSE) (AID 2282953); conditions: HepG2 HSE cis-reporter, Attagene RNA transcription; actives raise or lower the signal
# Chain of Heat shock factor protein 1 (Homo sapiens) (Q00613 whole entry, looked up, the tested form may be a part): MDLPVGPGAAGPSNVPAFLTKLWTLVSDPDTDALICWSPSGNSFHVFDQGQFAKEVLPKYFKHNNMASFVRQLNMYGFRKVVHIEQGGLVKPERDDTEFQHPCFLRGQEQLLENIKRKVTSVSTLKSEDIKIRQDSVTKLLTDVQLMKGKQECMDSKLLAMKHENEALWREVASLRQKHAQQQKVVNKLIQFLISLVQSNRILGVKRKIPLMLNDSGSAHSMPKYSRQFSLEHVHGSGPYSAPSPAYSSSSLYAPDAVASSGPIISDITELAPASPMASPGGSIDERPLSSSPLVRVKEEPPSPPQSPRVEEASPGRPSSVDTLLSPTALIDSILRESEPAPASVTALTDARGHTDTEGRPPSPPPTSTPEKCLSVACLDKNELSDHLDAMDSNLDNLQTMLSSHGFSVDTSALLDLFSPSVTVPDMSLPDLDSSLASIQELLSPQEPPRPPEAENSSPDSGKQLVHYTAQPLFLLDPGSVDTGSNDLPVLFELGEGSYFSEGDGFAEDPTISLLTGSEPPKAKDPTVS
# Outline: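 Read-out: fluorescence of reporter-specific RT-PCR fragments separated by capillary electrophoresis. HepG2 carrying transfected cis-element reporter units; 24 h dosing; activity fitted in both directions relative to DMSO baseline.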
# [15] = ATG_MRE_CIS: Attagene CIS-FACTORIAL HepG2 Assay for human Metal Responsive Element (MRE) (AID 2282954); conditions: HepG2 MRE cis-reporter transcription, Attagene multiplex; actives raise or lower the signal
# Outline: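 HepG2 cells transiently transfected with multiple cis-element reporter units measure endogenous MTF1-driven transcription. After 24 h compound exposure, reporter mRNA is quantified by RT-PCR with 6-FAM labelling, HpaI digestion and capillary electrophoresis; bidirectional fits versus DMSO.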
# [16] = ATG_GATA_CIS: Attagene CIS-FACTORIAL HepG2 Assay for human GATA Binding Protein (AID 2282944); conditions: HepG2 GATA cis-element reporter, Attagene multiplex mRNA; actives raise or lower the signal
# Outline: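 Read-out: fluorescent reporter mRNA fragments resolved by capillary electrophoresis after RT-PCR. Human liver HepG2 cells carried transiently transfected cis-regulated reporter constructs; chemicals incubated 24 h; gain or loss of signal fitted relative to DMSO.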
# [17] = ATG_GRE_CIS: Attagene CIS-FACTORIAL HepG2 Assay for human Glucocorticoid Response Elements (GRE) (AID 2282947); conditions: HepG2 GRE cis-reporter, Attagene multiplex mRNA; actives raise or lower the signal
# Outline: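 HepG2 cells transiently transfected with multiple cis-promoter reporter units measure endogenous TF activity; 24 h compound exposure. Reporter mRNA quantified by RT-PCR, FAM labelling, HpaI digestion and capillary electrophoresis; bidirectional fit vs DMSO baseline.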
# [18] = target: Hepatocyte nuclear factor 6 (Homo sapiens) (UniProt Q9UBC0); test: ATG_HNF6_CIS: Attagene CIS-FACTORIAL HepG2 Assay for human Hepatocyte Nuclear Factor 6 (HNF6) (AID 2282952); conditions: HepG2 Attagene cis-factorial HNF6 reporter transcription; actives raise or lower the signal
# Chain of Hepatocyte nuclear factor 6 (Homo sapiens) (Q9UBC0 whole entry, looked up, the tested form may be a part): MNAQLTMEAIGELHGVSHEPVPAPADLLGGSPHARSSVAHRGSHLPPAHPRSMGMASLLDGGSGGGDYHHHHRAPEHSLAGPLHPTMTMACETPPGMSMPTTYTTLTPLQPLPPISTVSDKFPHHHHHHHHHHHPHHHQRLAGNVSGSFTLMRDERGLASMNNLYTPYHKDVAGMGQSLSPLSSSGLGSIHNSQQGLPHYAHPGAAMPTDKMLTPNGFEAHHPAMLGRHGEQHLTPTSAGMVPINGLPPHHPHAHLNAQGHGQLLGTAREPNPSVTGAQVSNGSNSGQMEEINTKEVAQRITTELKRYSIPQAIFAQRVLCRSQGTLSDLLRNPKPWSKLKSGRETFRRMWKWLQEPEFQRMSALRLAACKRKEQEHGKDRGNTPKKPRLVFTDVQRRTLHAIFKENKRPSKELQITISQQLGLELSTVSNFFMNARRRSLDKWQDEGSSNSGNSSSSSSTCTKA
# Outline: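 Reporter mRNA induction or loss in HepG2 after 24 h exposure; transient cis-MRTU transfection; fragments quantified by capillary electrophoresis; bidirectional analysis, DMSO as negative control.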
# [19] = target: Bile acid receptor (Homo sapiens) (UniProt Q96RI1); test: ATG_IR1_CIS: Attagene CIS-FACTORIAL HepG2 Assay for human Nuclear Receptor Subfamily 1 Group H Member 4 (NR1H4), IR1 submotif (AID 2282946); conditions: IR1 reporter transcription, actives raise or lower the signal
# Chain of Bile acid receptor (Homo sapiens) (Q96RI1 whole entry, looked up): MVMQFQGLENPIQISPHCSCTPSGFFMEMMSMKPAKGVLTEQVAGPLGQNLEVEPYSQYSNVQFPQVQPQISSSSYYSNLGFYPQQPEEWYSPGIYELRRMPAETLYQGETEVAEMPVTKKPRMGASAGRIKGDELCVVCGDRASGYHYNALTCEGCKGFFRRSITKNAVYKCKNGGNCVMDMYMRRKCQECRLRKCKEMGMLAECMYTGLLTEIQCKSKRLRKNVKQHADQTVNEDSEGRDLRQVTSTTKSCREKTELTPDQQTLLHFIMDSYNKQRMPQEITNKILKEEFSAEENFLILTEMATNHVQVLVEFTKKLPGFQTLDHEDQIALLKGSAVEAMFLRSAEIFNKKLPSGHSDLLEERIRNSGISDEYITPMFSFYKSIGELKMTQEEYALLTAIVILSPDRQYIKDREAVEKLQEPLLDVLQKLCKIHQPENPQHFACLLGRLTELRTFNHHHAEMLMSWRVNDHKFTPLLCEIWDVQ
# Outline: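 Transient MRTU transfection, HepG2; 24 h dosing; RNA → RT-PCR → 6-FAM primer extension → HpaI digest → capillary electrophoresis fluorescence. Gain/loss of signal fitted relative to DMSO.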
# [20] = ATG_EGR_CIS: Attagene CIS-FACTORIAL HepG2 Assay for human Early Growth Response 1 (EGR1) (AID 2282938); conditions: HepG2 Attagene CIS-FACTORIAL EGR reporter mRNA; actives raise or lower the signal
# Outline: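 Endpoint derived by bidirectional fitting versus DMSO vehicle. Method: cis-promoter reporter units transfected into HepG2, 24 h dosing, RNA isolation, RT-PCR with 6-FAM primer extension and HpaI digestion, then capillary electrophoresis fluorescence detection.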
compound,measurement,setting,value
CCCCCCCCCO,outcome,[1],inactive
same,outcome,[2],inactive
same,outcome,[3],inactive
same,outcome,[4],inactive
same,outcome,[5],inactive
same,outcome,[6],inactive
same,outcome,[7],inactive
same,outcome,[8],inactive
same,outcome,[9],inactive
same,outcome,[10],inactive
same,outcome,[11],inactive
same,outcome,[12],inactive
same,outcome,[13],inactive
same,outcome,[14],inactive
same,outcome,[15],inactive
C[C@]12CC[C@@H]3c4ccc(O)cc4CC[C@H]3[C@@H]1CC[C@@H]2O,outcome,[1],inactive
same,outcome,[2],inactive
same,outcome,[3],inactive
same,outcome,[4],inactive
same,outcome,[6],inactive
same,outcome,[7],inactive
same,outcome,[8],inactive
same,outcome,[16],inactive
same,outcome,[9],inactive
same,outcome,[17],inactive
same,outcome,[10],inactive
same,outcome,[11],inactive
same,outcome,[12],inactive
same,outcome,[18],inactive
same,outcome,[14],inactive
same,AC50,[15],31.8 µM (active) and 21 µM (active) and 25.8 µM (active)
same,outcome,[15],inactive
CC(=O)c1ccc(C)cc1,outcome,[1],inactive
same,outcome,[2],inactive
same,outcome,[3],inactive
same,outcome,[4],inactive
same,outcome,[6],inactive
same,outcome,[7],inactive
same,outcome,[8],inactive
same,outcome,[16],inactive
same,outcome,[9],inactive
same,outcome,[17],inactive
same,outcome,[10],inactive
same,outcome,[12],inactive
same,outcome,[13],inactive
same,outcome,[18],inactive
same,outcome,[14],inactive
same,outcome,[15],inactive
CC12CCC(C1)C(C)(C)C2O (stereo unspecified),outcome,[1],inactive
same,outcome,[2],inactive
same,outcome,[3],inactive
same,outcome,[4],inactive
same,outcome,[6],inactive
same,outcome,[7],inactive
same,outcome,[8],inactive
same,outcome,[16],inactive
same,outcome,[9],inactive
same,outcome,[19],inactive
same,outcome,[10],inactive
same,outcome,[11],inactive
same,outcome,[18],inactive
same,outcome,[14],inactive
CN(C)C(=O)Nc1ccccc1,outcome,[1],inactive
same,outcome,[2],inactive
same,outcome,[3],inactive
same,outcome,[20],inactive
same,outcome,[6],inactive
same,outcome,[7],inactive
same,outcome,[8],inactive
same,outcome,[16],inactive
same,outcome,[9],inactive
same,outcome,[10],inactive
same,outcome,[11],inactive
same,outcome,[13],inactive
same,outcome,[18],inactive
same,outcome,[14],inactive
same,outcome,[15],inactive
CCCC[N+](C)(CCCC)CCCC,outcome,[1],inactive
same,outcome,[2],inactive
same,outcome,[3],inactive
same,outcome,[4],inactive
same,outcome,[5],inactive
same,outcome,[6],inactive
same,outcome,[7],inactive
same,outcome,[8],inactive
same,outcome,[9],inactive
same,outcome,[17],inactive
same,outcome,[10],inactive
same,outcome,[12],inactive
same,outcome,[18],inactive
same,outcome,[15],inactive
C=COCC1CCC(COC=C)CC1 (stereo unspecified),outcome,[1],inactive
same,outcome,[2],inactive
same,outcome,[3],inactive
same,outcome,[20],inactive
same,outcome,[6],inactive
same,outcome,[7],inactive
same,outcome,[8],inactive
same,outcome,[9],inactive
same,outcome,[17],inactive
same,outcome,[10],inactive
same,outcome,[11],inactive
same,outcome,[12],inactive
same,outcome,[13],inactive
same,outcome,[18],inactive
same,outcome,[15],inactive

# — PubChem BioAssay (EPA / NIEHS)
